Cycloheximide cs: affects cycloheximide protein synthesis inhibition readout, counter-screen. 300,000 tested, 12% active. cell reporter, cycloheximide protein synthesis inhibition counterscreen. AID 2314. max response, %; in the data active means max response mostly above about 13%, no sharp cut-off; inactive means mostly below about 14%; further: read at 38.3 µM for the half of the compounds with a filed dose
LASV entry inh: blocks Lassa virus binding to or entry into cells; Lassa virus pseudotype entry inhibition, cell reporter; Potency, µM (titrated, usually from 37.9 µM), usual class: inhibitors; 300,000 tested, 1.2% active; AID 540256; calls by dose curve; tested in HEK293 cells; further: nearly all actives have a fitted effect of over 50% in size
HCV inh: HCV inhibition. Huh7.5.1 HCVcc-Cre infection, luciferase reporter, 44 h. Potency, µM (series often up to 41.8 µM), actives largely listed as inhibitors. 340,000 tested, 3.4% active; active means well fitted inhibition curve with a large enough effect; inconclusive means small, poorly fitted or top-dose-only effect, or another doubt; inactive means no such curve, though single readings can be large or run the other way
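Cells (1,000/well) were plated 4 h before compound, then infected with HCVcc-Cre virus (~0.5 moi). After 44 h further culture, infection was read as luciferase luminescence following a 15 min substrate incubation at room temperature.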
FMDV inh: foot and mouth disease virus antiviral activity; FMDV antiviral cell-based qHTS; Potency, µM (top dose mostly 57.9 µM), most hits filed as inhibitors; 410,000 tested, 1.2% active; AID 1159524; calls by dose curve; tested in HEK293T cells; further: read-out not given here; nearly all actives have a fitted effect of over 45% in size
Shiga inhibitor: inhibitors of Shiga toxin in Vero cells; Vero cells, Shiga toxin protein synthesis inhibition reporter; AID 2315; 290,000 tested, 9.2% active; inhibition, % at 38.7 µM; in the data active means inhibition mostly above about 28%, no sharp cut-off; inactive means mostly below about 43%
Marburg entry inh: Marburg virus entry inhibition. AID 540276. Marburg virus pseudotyped entry inhibition, cell reporter. 300,000 tested, 1.8% active. Potency, µM (top dose mostly 37.8 µM), hits mostly inhibitors; calls by dose curve; tested in HEK293 cells
Hits are given with their value; . = inactive; ? = inconclusive; / = no result shown; + = active, no number. Compounds with a hit are over-represented: about 13% of the library has one in this group of screens.

SMILES	Cycloheximide cs	LASV entry inh	HCV inh	FMDV inh	Shiga inhibitor	Marburg entry inh
CCCCn1c(/N=C/c2c[nH]c3ccccc23)nc2ccccc21	.	?	.	/	.	.
O=C(Cn1c(C(F)(F)F)nc2ccccc21)N1CCCC1	.	?	.	.	.	.
OCC1(CCOc2ccccc2)CCN(Cc2ccc(OC(F)F)cc2)CC1	.	.	12.6µM	.	.	?
CCOC(=O)Cc1csc(NC(=O)c2cc3ccccc3o2)n1	23	.	.	.	54	?
Cc1cc(C)cc(C(=O)NCCCc2ccccc2)c1	.	.	.	.	.	.
O=C(CSc1nnc(-c2ccccc2)c(-c2ccccc2)n1)Nc1ncc(Cl)cc1Cl	18	.	.	.	34	.
O=C(c1ccc2c(c1)OCO2)N1CCOc2ccc(CN3CCC(Oc4cccnc4)CC3)cc2C1	/	/	/	.	/	/
CN(C)CCCOc1ccc(-c2cccc3nncn23)cn1	/	/	/	.	/	/
Cc1[nH]n(-c2ccccc2)c(=O)c1C=NC1CCCCCC1	20	.	.	.	.	.
COc1ccc(C2=Nc3ccccc3NC(c3cccs3)=N2)cc1	/	.	/	.	/	20µM
O=C(O)c1ccc(NC(=O)c2cn(-c3ccccc3)nc2-c2ccccc2)cc1	21.1	.	.	.	55.6	.
CCc1cccc2c(C(=O)COC(=O)c3nccnc3N)c[nH]c12	/	.	?	.	/	.
CC(=O)Nc1ccc(NC(=O)c2ccc(COc3ccc(C)cc3)o2)cc1	19.4	.	.	.	111.0	?
O=C1CC(c2ccc(F)cc2)CC2=C1C(c1ccc([N+](=O)[O-])o1)Nc1ccccc1N2 (configuration not stated)	12	?	?	.	.	10µM
Cc1cc([N+](=O)[O-])ccc1Nc1nc2ccccc2n2cnnc12	.	/	?	.	.	/
CNC(=O)c1ccc2snnc2c1	.	/	.	.	.	/
O=C(CCCOc1ccc(Cl)cc1Cl)Nc1nnc(C2CC2)s1	.	.	.	.	.	.
COc1ccc(C(CC(=O)N2CCCC(C)C2)c2c(OC)cc(OC)c3ccc(=O)oc23)cc1 (configuration not stated)	.	/	11µM	.	.	/
CCOc1ccc(CC(=O)NCc2ccc3c(c2)CCN3C(=O)c2ccc(F)cc2)cc1OCC	/	?	/	.	/	/
Cc1ccc(Cn2cccc(NC(=O)c3ccco3)c2=O)cc1	37	?	.	.	92	.
CC1(C(=O)Nc2ccc3[nH]ncc3c2)CCN1C(=O)C1(c2ccccc2)CC1 (configuration not stated)	/	/	/	.	/	/
COc1ccccc1C(=O)Nc1ccc2c(c1)OCO2	43	.	.	.	61	.
COc1ccc(OCCN(C)Cc2c(O)ccc3ccccc23)cc1	18	.	.	.	.	.
COCc1cc(C)nc(SCC(=O)Nc2cccc(C)c2C)c1C#N	.	.	?	/	.	.
O=C(CSc1nccn1-c1ncc(C(F)(F)F)cc1Cl)c1ccc(Cl)cc1	47	?	.	.	+	.
SMILES	Cycloheximide cs	LASV entry inh	HCV inh	FMDV inh	Shiga inhibitor	Marburg entry inh
COc1ccc(C2C(C#N)=C(C)NC(C)=C2C#N)c(OC)c1	.	.	.	.	.	.
Cc1cccc(/C=N/NC(=O)Cc2cccs2)c1	33	.	.	.	72	.
NS(=O)(=O)c1ccc(O)c(NC(=O)c2ccc([N+](=O)[O-])o2)c1	.	?	.	.	.	?
O=C(Cn1cnc2ccccc21)Nc1ccc2c(c1)OCCCO2	/	/	11µM	.	/	/
COc1cc(Cl)ccc1OCc1cc(C(=O)NCC(C)(C)N2CCOCC2)no1	43	/	.	.	50	/
CC(=O)CSc1ccc(-c2nc3cc(C)c(C)cc3[nH]2)cn1	.	?	?	8.91µM	.	?
Cc1ccc(CCNC(=O)c2nnn(-c3cc(C)cc(C)c3)c2N)cc1	.	.	.	.	.	?

Source: PubChem BioAssay (National Center for Advancing Translational Sciences (NCATS))
